In the first assay the target is Solute carrier family 2, facilitated glucose transporter member 1 (Homo sapiens) (UniProt P11166). Description: ST_JUDE_LEISH: Cytotoxicity at 2uM final concentration against transgenic Leishmania Mexicana promastigotes LmGLUT1 that are glucose transport deficient and complemented with the human glucose transporter GLUT1. Activity is measured by DNA content using SYBR green in vitro. It counts as functional.
Chain of Solute carrier family 2, facilitated glucose transporter member 1 (Homo sapiens) (P11166 whole entry): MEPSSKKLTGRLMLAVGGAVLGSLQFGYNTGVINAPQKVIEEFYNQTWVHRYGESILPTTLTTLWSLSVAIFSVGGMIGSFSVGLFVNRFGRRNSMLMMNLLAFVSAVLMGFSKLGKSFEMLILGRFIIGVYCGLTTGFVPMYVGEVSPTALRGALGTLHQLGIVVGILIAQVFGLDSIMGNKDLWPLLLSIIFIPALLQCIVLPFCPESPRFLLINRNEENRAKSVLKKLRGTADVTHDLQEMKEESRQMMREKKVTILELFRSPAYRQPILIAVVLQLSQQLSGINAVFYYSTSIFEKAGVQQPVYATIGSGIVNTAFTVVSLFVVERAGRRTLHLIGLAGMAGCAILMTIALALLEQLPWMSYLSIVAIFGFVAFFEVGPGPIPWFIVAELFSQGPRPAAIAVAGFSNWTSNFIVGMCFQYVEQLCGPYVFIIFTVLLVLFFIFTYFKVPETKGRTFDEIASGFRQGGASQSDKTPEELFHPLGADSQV
On to `Cc1noc(-c2ccc(N3CCC(C(=O)N4CCN(C(C)C)CC4)CC3)cc2)n1`, for which the inhibition is 1.72%.
Still for that read-out and setting: to `C=CCc1cc(SC)ccc1Oc1ccc(N)cc1` belongs 1.84%; to `COc1ccc(N2CCN(CCCC/C=C/c3ccc(NC(=O)c4cc(Cl)cc(Cl)c4)cc3)CC2)c(OC)c1`, 2.58%.
The same measure, in the same setting: the figure for `COc1ccc(Nc2nccc(N3CCC(NC(=O)Nc4cccc(C(C)=O)c4)C3)n2)cc1` (stereo not given) is -3.73%; for `CC1=C(C(=O)Nc2ccccc2)C(c2ccc([N+](=O)[O-])cc2)n2ncc(C(=O)Nc3ccccc3)c2N1` (stereo not given) it is 14.2%; for `N#Cc1ccc(NC2(C(=O)N3CCN(c4cccc(Cl)c4)CC3)CC2)c2ccccc12` it is 2.79%.
On the same count and under the same terms, to `Cc1cc(NC(=O)c2sc3ccccc3c2O)no1` belongs 2.41%; to `COCCNCc1ccc(-c2ccc3c(Nc4ccc(F)cc4Cl)ccnc3c2)o1`, 4.1%; to `c1ccc2c(c1)cc(CNCCCN1CCN(CCCNCc3cc4ccccc4c4ccccc34)CC1)c1ccccc12`, -0.37%.
Regarding `Cc1cc(-c2cc(-c3ccc(OCCN(C)C)cc3)[nH]c2-c2ccc3c(c2)CCC3=NO)ccn1`, the inhibition was 4.92%.
`Cc1cc(C(=O)NCc2ccc(-c3c(C)noc3C)cc2)n(-c2ccccc2)n1`: the inhibition is 4.79%.
`COc1ccccc1C1CCN(C2CCC(NC(=O)/C=C/c3cc(F)cc(C(F)(F)F)c3)CC2)CC1` (stereo not given): the inhibition was -0.82%.
For the compound `O=C(Nc1ccc2oc(-c3ccc(Cl)cc3Cl)nc2c1)c1ccc([N+](=O)[O-])o1`, the inhibition amounted to 88.9%.
With `N#CN1CC[C@H](CS(=O)(=O)c2cccc(Br)c2)C1`, the inhibition was found to be 6.21%.
In the case of `O=C(/C=C/c1ccc(Cl)c(Cl)c1)NCCCCCN1CCCN(C(=O)Nc2ccc([N+](=O)[O-])cc2)CC1`, the inhibition is 1.18%.
Regarding `CN(C)CCOC(=O)C1(O)CCC2CC1C2(C)C` (stereo not given), the inhibition was 2.52%.
The same measure, in the same setting: to `CC(C)(C)c1ccc(CN2CCC(CNC(=O)c3cc(-c4ccccc4Cl)cs3)C2)cc1` (stereo not given) belongs 0.49%.
Consider `CCCOc1cccc(C(=O)N[C@@H](Cc2ccccc2)[C@H](O)CNCc2cccc(OC)c2)c1`, for which the inhibition amounted to 0.22%.
On to `CC(=O)N1N=C(c2ccc(Cl)cc2)Sc2c1nc(-c1ccccc1)n2C(C)=O`, for which the inhibition was found to be 2.66%.
As for `O=C(c1cc2nc3c(c(C(F)(F)F)n2n1)CCc1ccccc1-3)N1CCN2CCCC2C1` (stereo not given), the inhibition was found to be 2.06%.
Consider `CCOC(=O)c1nc(-c2ccccc2)[nH]c1NC(=S)NC1CCCCC1`, for which the inhibition was -0.61%.
`CN1CCN(c2ccnc3ccc(NC(=O)Nc4cccc5ccccc45)cc23)CC1`: the inhibition is 1.43%.
On the same count and under the same terms, to `CNC(=O)c1cnc(Nc2ccc(N3CCN(C)CC3)cc2)nc1Nc1cccc(OC(C)C)c1` belongs 3.75%; to `CC1CN(c2ccc3occ(C(=O)Nc4ccc(-c5ccncc5)c(Cl)c4)c3c2)CC(C)N1C` (stereo not given), 5.54%; to `CN1CCN(CC(=O)Nc2cccc(-c3cccc(-c4nc5cc(F)ccc5[nH]4)c3)c2)CC1`, 0.82%.
The same measure, in the same setting: to `O=C(NC1CCN(CC2(c3ccccc3)CCCC2)CC1)c1n[nH]cc1Cl` belongs 0.19%; to `O=C(NCCCCCN1CCCN(C(=O)Nc2ccc(F)c(C(F)(F)F)c2)CC1)C1CC1c1ccc(Cl)c(Cl)c1` (stereo not given), 2.53%; to `COc1ccc(OC)c(CC2c3ccc(Br)c(O)c3CCN2C)c1` (stereo not given), 1.36%.
With `N=c1n(Cc2ccccc2)c2ccccc2n1CC(O)c1ccc(Cl)c(Cl)c1` (stereo not given), the inhibition is -0.72%.
The same measure, in the same setting: the figure for `Cc1ccc(CN(Cc2ccc(C(=O)N(C)C)cc2)Cc2ccc3c(c2)OCCO3)cc1C` is 0.09%; for `CCCNC(=O)C1CCN(C(c2ccc(Cl)cc2)c2ccc(Cl)cc2)CC1` it is -0.62%; for `O=C(Nc1cccc(CN2CCN(Cc3ccc(O)cc3)CC2)c1)c1cc2ccccc2s1` it is 8.18%.
`COc1cc(CNC[C@@H](O)[C@H](Cc2ccccc2)NC(=O)c2cc(C3CCCC3)cc(N3CCCCS3(=O)=O)c2)cc(OC)c1`: the inhibition was 5.15%.
Consider `O=C(Nc1ccc(C(F)(F)F)cc1)c1cccc(S(=O)(=O)NC2CCN(CC3CCCCC3)CC2)c1`, for which the inhibition amounted to 5.27%.
Same read-out and setting: to `Cc1cc(N2CCN(C3CCCCC3)CC2)nc2cccc(O)c12` belongs -1.8%; to `CCNCc1ccc(-c2cccc(-c3nc4ccccc4[nH]3)c2)cc1`, 1.09%; to `Nc1c(Cl)cc(C(O)CNCCCCCCOCCc2ccc(O)cc2)cc1Cl` (stereo not given), -0.61%.
On to `O=C1CC(C(=O)Nc2cccc(-c3cccc(-c4nc5ccccc5[nH]4)c3)c2)c2ccccc2N1` (stereo not given), for which the inhibition came out at 7.77%.
The same measure, in the same setting: to `Cc1nc(C)c(C2CCC(c3ccc(Cl)cc3)CC2)c(O)c1Cl` (stereo not given) belongs 5.98%; to `CSc1ccc(CN2CCC(NC(=O)c3ccc(-c4cccc(Cl)c4)s3)CC2)cc1`, 7.55%.

The next assay deals with Hexose transporter 1 (Plasmodium falciparum) (UniProt O97467). As to the kind of experiment: ST_JUDE_LEISH: Cytotoxicity at 2uM final concentration against transgenic Leishmania Mexicana promastigotes LmPfHT that are glucose transport deficient and complemented with the Plasmodium falciparum hexose transporter. Activity is measured by DNA content using SYBR green in vitro. It counts as functional.
As to `Cc1noc(-c2ccc(N3CCC(C(=O)N4CCN(C(C)C)CC4)CC3)cc2)n1`, the inhibition is 2.07%.
With `C=CCc1cc(SC)ccc1Oc1ccc(N)cc1`, the inhibition amounted to 2.06%.
Still for that read-out and setting: the figure for `COc1ccc(N2CCN(CCCC/C=C/c3ccc(NC(=O)c4cc(Cl)cc(Cl)c4)cc3)CC2)c(OC)c1` is 1.17%; for `COc1ccc(Nc2nccc(N3CCC(NC(=O)Nc4cccc(C(C)=O)c4)C3)n2)cc1` (stereo not given) it is 0.98%; for `CC1=C(C(=O)Nc2ccccc2)C(c2ccc([N+](=O)[O-])cc2)n2ncc(C(=O)Nc3ccccc3)c2N1` (stereo not given) it is 6.94%.
Still for that read-out and setting: the figure for `N#Cc1ccc(NC2(C(=O)N3CCN(c4cccc(Cl)c4)CC3)CC2)c2ccccc12` is 2.36%; for `Cc1cc(NC(=O)c2sc3ccccc3c2O)no1` it is 1.84%; for `COCCNCc1ccc(-c2ccc3c(Nc4ccc(F)cc4Cl)ccnc3c2)o1` it is 4.05%.
On to `c1ccc2c(c1)cc(CNCCCN1CCN(CCCNCc3cc4ccccc4c4ccccc34)CC1)c1ccccc12`, for which the inhibition was found to be 0.84%.
With `Cc1cc(-c2cc(-c3ccc(OCCN(C)C)cc3)[nH]c2-c2ccc3c(c2)CCC3=NO)ccn1`, the inhibition is 3.52%.
As for `Cc1cc(C(=O)NCc2ccc(-c3c(C)noc3C)cc2)n(-c2ccccc2)n1`, the inhibition is 4.63%.
With `COc1ccccc1C1CCN(C2CCC(NC(=O)/C=C/c3cc(F)cc(C(F)(F)F)c3)CC2)CC1` (stereo not given), the inhibition amounted to 0.7%.
Still for that read-out and setting: the figure for `O=C(Nc1ccc2oc(-c3ccc(Cl)cc3Cl)nc2c1)c1ccc([N+](=O)[O-])o1` is 54.3%; for `N#CN1CC[C@H](CS(=O)(=O)c2cccc(Br)c2)C1` it is 4.67%; for `O=C(/C=C/c1ccc(Cl)c(Cl)c1)NCCCCCN1CCCN(C(=O)Nc2ccc([N+](=O)[O-])cc2)CC1` it is 1.11%.
Still for that read-out and setting: the figure for `CN(C)CCOC(=O)C1(O)CCC2CC1C2(C)C` (stereo not given) is 2.06%.
Take `CC(C)(C)c1ccc(CN2CCC(CNC(=O)c3cc(-c4ccccc4Cl)cs3)C2)cc1` (stereo not given): the inhibition turned out to be 0.05%.
Same read-out and setting: to `CCCOc1cccc(C(=O)N[C@@H](Cc2ccccc2)[C@H](O)CNCc2cccc(OC)c2)c1` belongs 0.92%; to `CC(=O)N1N=C(c2ccc(Cl)cc2)Sc2c1nc(-c1ccccc1)n2C(C)=O`, 1.84%.
As for `O=C(c1cc2nc3c(c(C(F)(F)F)n2n1)CCc1ccccc1-3)N1CCN2CCCC2C1` (stereo not given), the inhibition is 2.1%.
As to `CCOC(=O)c1nc(-c2ccccc2)[nH]c1NC(=S)NC1CCCCC1`, the inhibition was -0.88%.
Regarding `CN1CCN(c2ccnc3ccc(NC(=O)Nc4cccc5ccccc45)cc23)CC1`, the inhibition was -0.09%.
As to `CNC(=O)c1cnc(Nc2ccc(N3CCN(C)CC3)cc2)nc1Nc1cccc(OC(C)C)c1`, the inhibition is 1.38%.
For the compound `CC1CN(c2ccc3occ(C(=O)Nc4ccc(-c5ccncc5)c(Cl)c4)c3c2)CC(C)N1C` (stereo not given), the inhibition is 3.33%.
With `CN1CCN(CC(=O)Nc2cccc(-c3cccc(-c4nc5cc(F)ccc5[nH]4)c3)c2)CC1`, the inhibition came to 1.22%.
Take `O=C(NC1CCN(CC2(c3ccccc3)CCCC2)CC1)c1n[nH]cc1Cl`: the inhibition was 0.32%.
As for `O=C(NCCCCCN1CCCN(C(=O)Nc2ccc(F)c(C(F)(F)F)c2)CC1)C1CC1c1ccc(Cl)c(Cl)c1` (stereo not given), the inhibition worked out at 2.1%.
Take `COc1ccc(OC)c(CC2c3ccc(Br)c(O)c3CCN2C)c1` (stereo not given): the inhibition worked out at 1.41%.
Turning to `N=c1n(Cc2ccccc2)c2ccccc2n1CC(O)c1ccc(Cl)c(Cl)c1` (stereo not given), the inhibition was determined as 1.71%.
Take `Cc1ccc(CN(Cc2ccc(C(=O)N(C)C)cc2)Cc2ccc3c(c2)OCCO3)cc1C`: the inhibition was found to be 0.35%.
Still for that read-out and setting: to `CCCNC(=O)C1CCN(C(c2ccc(Cl)cc2)c2ccc(Cl)cc2)CC1` belongs 2.95%.
With `O=C(Nc1cccc(CN2CCN(Cc3ccc(O)cc3)CC2)c1)c1cc2ccccc2s1`, the inhibition was found to be 7.34%.
Take `COc1cc(CNC[C@@H](O)[C@H](Cc2ccccc2)NC(=O)c2cc(C3CCCC3)cc(N3CCCCS3(=O)=O)c2)cc(OC)c1`: the inhibition is 5.6%.
On the same count and under the same terms, to `O=C(Nc1ccc(C(F)(F)F)cc1)c1cccc(S(=O)(=O)NC2CCN(CC3CCCCC3)CC2)c1` belongs 5.53%; to `Cc1cc(N2CCN(C3CCCCC3)CC2)nc2cccc(O)c12`, -0.66%; to `CCNCc1ccc(-c2cccc(-c3nc4ccccc4[nH]3)c2)cc1`, 1.16%.
On to `Nc1c(Cl)cc(C(O)CNCCCCCCOCCc2ccc(O)cc2)cc1Cl` (stereo not given), for which the inhibition is -1.55%.
Take `O=C1CC(C(=O)Nc2cccc(-c3cccc(-c4nc5ccccc5[nH]4)c3)c2)c2ccccc2N1` (stereo not given): the inhibition was 6.55%.
For `Cc1nc(C)c(C2CCC(c3ccc(Cl)cc3)CC2)c(O)c1Cl` (stereo not given), the inhibition is 56.3%.
Turning to `CSc1ccc(CN2CCC(NC(=O)c3ccc(-c4cccc(Cl)c4)s3)CC2)cc1`, the inhibition turned out to be 6.28%.

Values taken from ChEMBL document CHEMBL3433997, “St. Jude Leishmania screening dataset” (2016).
